PubChem BioAssay (NCI)
This is part of a sample that, as a whole, favours compounds with a hit. Of some 83,000 tested, about 20% had one in any assay.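 Each cell line was grown in a 96-well plate and treated with one concentration of compound for 48 hours. Values below 10 were considered active.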 Values without a mark were called inactive. Active and inactive are the calls of the source.

Columns and labels:
Test in all cases: NCI-60 one-dose screen, 48 h (100 = growth as untreated, 0 = no growth, -100 = all killed)
Conditions in all cases: 10 µM
[1] = tested on: SK-MEL-2 melanoma
[2] = tested on: EKVX NSCLC
[3] = tested on: SN12C renal
[4] = tested on: UO-31 renal
[5] = tested on: TK-10 renal
[6] = tested on: ACHN renal
[7] = tested on: CAKI-1 renal
[8] = tested on: A498 renal
[9] = tested on: CCRF-CEM leukemia
[10] = tested on: MOLT-4 leukemia
[11] = tested on: SR leukemia
[12] = tested on: RPMI-8226 leukemia
[13] = tested on: OVCAR-8 ovarian
[14] = tested on: OVCAR-5 ovarian
[15] = tested on: OVCAR-4 ovarian
[16] = tested on: SK-OV-3 ovarian
[17] = tested on: IGROV1 ovarian
[18] = tested on: OVCAR-3 ovarian
[19] = tested on: HS 578T breast
[20] = tested on: NCI/ADR-RES ovarian

| Compound | growth [1] | growth [2] | growth [3] | growth [4] | growth [5] | growth [6] | growth [7] | growth [8] | growth [9] | growth [10] | growth [11] | growth [12] | growth [13] | growth [14] | growth [15] | growth [16] | growth [17] | growth [18] | growth [19] | growth [20] |
| --- | --- | --- | --- | --- | --- | --- | --- | --- | --- | --- | --- | --- | --- | --- | --- | --- | --- | --- | --- | --- |
| COc1cc(Cn2c(-c3ccccc3)cc3c2-c2oncc2CC3)cc(OC)c1 | 22.3% | 43.7% | 24.3% | 9.92% (active) | 57.4% | 34.7% | 18% | -14.7% (active) | 11.3% | 12.2% | 2.06% (active) | 34.8% | 21.7% | 42.6% | 51.8% | 0.474% (active) | 7.96% (active) | -47.1% (active) | -6.35% (active) | -19.5% (active) |
| N#CC1C=Cc2c(ccc3ccccc23)N1C(=O)c1ccccc1 (configuration not stated) | 40.7% | 17.3% | 39.1% | 38.2% | 52.8% | 42.7% | 20.6% | -7.88% (active) | 20.3% | 18.9% | 13.9% | 38.1% | 25.7% | 45.4% | 45.2% | 4.99% (active) | 26% | -56.5% (active) | -8.86% (active) | -21.8% (active) |
| COc1cc(N=C2C(=O)N(Cc3ccccc3)c3ccccc32)cc(OC)c1OC | 98.3% | 101% | 99.6% | 77.3% | 112% | 97.4% | 83.8% | 108% | 29.5% | 96.9% | 74.5% | 38.4% | 96.6% | 95% | 98.8% | 101% | 86% | 84.4% | 82.9% | 94.6% |
| CCOC(=O)c1cc2c(n1Cc1cccc(OC)c1)-c1oncc1CC2 | 34.7% | 50.6% | 37.1% | -0.772% (active) | 53.2% | 42.8% | 7.23% (active) | 10.8% | 13.1% | 33.1% | 13.3% | 37% | 41.7% | 73% | 69.1% | 29.7% | 19.6% | -16.4% (active) | -15.6% (active) | 6.41% (active) |
| CCOC(=O)c1c(Cl)c2c(n1Cc1cccc(OC)c1)-c1oncc1CC2 | 27.8% | 56.4% | 42.7% | -1.88% (active) | 54.7% | 44.8% | 7.94% (active) | 1.89% (active) | 15.8% | 25.9% | 8.61% (active) | 35.4% | 37.4% | 74.3% | 56.7% | 17.2% | 23.5% | -34.9% (active) | -11.2% (active) | 1.8% (active) |
| O=C(NNC(=O)c1ccncc1)Nc1ccc([N+](=O)[O-])cc1 | 95.8% | 91.6% | 114% | 89.6% | 106% | 101% | 96.5% | 115% | 107% | 81.2% | 91.9% | 102% | 105% | 108% | 108% | 104% | 120% | 103% |  | 96.4% |
| COc1ccc(NC(=O)CCn2cnc3c(cc(-c4ccccc4)n3-c3ccccc3)c2=O)cc1 | 104% | 85.8% | 85.1% | 88.8% | 105% | 82% | 78.3% | 108% | 93.3% | 104% | 95.7% | 93.4% | 102% | 94.7% | 72.1% | 58.1% | 78.9% | 98% | 46% | 63% |
| COC(=O)c1ccc(Cn2ccc(=O)[nH]c2=O)cc1 | 100% | 116% | 104% | 89.3% | 104% | 107% | 97.4% | 120% | 92% | 89.3% | 94.1% | 106% | 115% | 104% | 109% | 116% | 114% | 130% | 121% | 110% |
| COc1cc([C@@H]2c3cc4c(cc3[C@H](SC(=N)N)[C@H]3COC(=O)[C@H]23)OCO4)cc(OC)c1OC | 30.8% | 33.2% | 27.3% | 29.3% | 72.4% | 26.3% | 5.13% (active) | 48.2% | 4.96% (active) | 26% | 14.1% | 8.62% (active) | 23.5% | 28.2% | 54.7% | -4.1% (active) | -0.422% (active) | 1.61% (active) | 34.2% | -0.709% (active) |
| Nc1nc(SCC#CCCl)c2[nH]cnc2n1 | 57.2% | 54.4% | 44.8% | -6.63% (active) | 37% | 44% | 9.59% (active) | 53.8% | 23.3% | 35.8% | 29.9% | 36.2% | 71.2% | 90.8% | 43.1% | 49.6% | 25.4% | 54.5% | 73.6% | 67% |
| CCOC(=O)c1cc2c(n1Cc1ccccc1)-c1oncc1CC2 | 85.7% | 77% | 98.6% | 25.4% | 101% | 82.1% | 36.5% | 48.4% | 53.1% | 25.2% | 13.1% | 67.1% | 97% | 97.4% | 105% | 92% | 42.4% | -0.497% (active) | 76.8% | 45.3% |
| Oc1ccc(/C=N\Nc2ccccn2)c(O)c1 | 46.3% | 33% | 24.1% | -19.7% (active) | 61.6% | 7.03% (active) | -15.3% (active) | 70.7% | 8.18% (active) | 11.2% | 11.7% | 26.2% | 26.6% | 61.4% | 32.7% | 32.4% | 22.7% | -2.36% (active) | 65.8% | 0.0991% (active) |
| CCOc1nc(-c2ccccc2)cc2c(O)c(C(=O)NCCCO)[nH]c(=O)c12 | 92.7% | 108% | 103% | 79.6% | 146% | 91.6% | 87.8% | 93.5% | 68% | 97% | 141% | 51.2% | 108% | 92.4% | 103% | 84.6% | 57.6% | 93.1% | 100% | 113% |
| C=CCNCCCN1C(=O)c2ccc3c4c(ccc(c24)C1=O)C(=O)N(CCCNCC=C)C3=O | -35.6% (active) | -78.7% (active) | -77.7% (active) | -44.3% (active) | -3.01% (active) | -9.77% (active) | -42.8% (active) | -71% (active) | 4.96% (active) | -3.33% (active) | -12.8% (active) | 11.3% | -14.5% (active) | -44.6% (active) | -98.5% (active) | -36.9% (active) | -70.3% (active) | -18.1% (active) | -41.3% (active) | -7.11% (active) |
| NC(=O)C12C(=O)NC(=O)C1(C(=O)O)C21CCCC1 (configuration not stated) | 108% | 106% | 101% | 75.8% | 111% | 112% | 112% | 114% | 96.9% | 97.2% | 106% | 94.6% | 104% | 110% | 104% | 116% | 106% | 116% |  | 114% |
| CCCCCCCCCCCCCC[n+]1ccc(C)cc1 | 13.2% | -36.2% (active) | -2.55% (active) | 23.7% | -41.2% (active) | 21.5% | 31.7% | 39.2% | -35.4% (active) | -36.6% (active) | -38.2% (active) | -29.7% (active) | -19.1% (active) | 3.81% (active) | 7.84% (active) |  | -79.5% (active) | -57.2% (active) | -22.6% (active) | 66.6% |
